Screening data (PubChem)
Rows were chosen to be rich in hits. Some 6.2% of all compounds tested hit in one or more screens of this group.
KB-3-1 tox: KB-3-1 parental cell cytotoxicity. KB-3-1 viability, CellTiter-Glo ATP luminescence, 72 h. Potency, µM (highest dose often 46.1 µM), most hits filed as cytotoxic. actives 1.4% (n = 400,000); note: % is set by controls: 0 for no effect and ±100 for the full control effect; nearly all actives have a fitted effect of over 60% in size
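Here the drug-naive KB-3-1 line serves as comparator for MDR sub-line selectivity; cells received compound titrations, 72 h at 37 °C, then CellTiter-Glo readout.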
ATXN viability: reduces viability in counter-screen for ATXN expression inhibitors. S2 cells (HEK-293 line with an ATXN2-luciferase reporter) viability, CellTiter-Fluor protease fluorescence, 24 h. Potency, µM (titrated, usually from 56.7 µM), usual class: cytotoxic. actives 0.49% (n = 400,000). AID 651635; note: nearly all actives have a fitted effect of over 40% in size
KB-V1 MDR tox: KB-V1 MDR subline cytotoxicity; KB-V1 MDR cells viability, CellTiter-Glo, 72 h; Potency, µM (highest dose often 46.1 µM), usual class: cytotoxic; actives 3.4% (n = 400,000); AID 1347076; note: % is set by controls: 0 for no effect and ±100 for the full control effect; nearly all actives have a fitted effect of over 60% in size
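Cytotoxicity via CellTiter-Glo luminescence after 72 h compound exposure at 37 degrees C. Cells: drug-selected KB-V1 line, DMEM phenol-red free plus 10% FBS. Compounds tested at multiple concentrations; normalized data fitted to concentration-effect curves.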
HT1080 IDH1KD tx: kills HT-1080 cells with IDH1 knockdown; HT-1080 IDH1 knockdown viability, ATP luminescence, 48 h; Potency, µM (top dose mostly 46.1 µM), for inactives: top-dose activity, negative = toxicity, actives largely listed as cytotoxic; actives 2% (n = 360,000); AID 686971;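 note: 0% = DMSO wells and -100% = cell-free medium wells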
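Assay cells: HT-1080 with IDH1 knockdown, 750 per well, RPMI/5% FBS. Exposure: 48 h at 37 °C following 2 h pre-incubation. Read: CellTiter-Glo luminescence; fitted concentration-response, curve class assigned.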
ATXN2 expr inh: inhibitors of ATXN2 expression; actives 0.72% (n = 360,000); HEK-293 ATXN2-luciferase reporter, luminescence, 24 h; Potency, µM (doses to about 57 µM), inactives show at the highest dose activity change, negative = inhibition, hits mostly inhibitors; note: % is set by controls: 0 for no effect and ±100 for the full control effect; nearly all actives have a fitted effect of over 55% in size
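qHTS (up to 57 uM final) was run with 24 h compound exposure of reporter cells at 37 °C. Each well was multiplexed: SteadyGlo luminescence measured ATXN2-luciferase expression after a fluorogenic Gly-Phe-AFC viability readout (25 uM final).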
HT1080NT lethal: kills 2HG-producing HT-1080-NT fibrosarcoma cells; AID 686970; HT-1080-NT fibrosarcoma viability, CellTiter-Glo ATP luminescence, 48 h; actives 1.6% (n = 360,000); Potency, µM (top dose mostly 46.1 µM), inactives show at the highest dose activity, negative = less viability, hits mostly cytotoxic;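 note: NT is the 2HG producing partner of a matched IDH1 knockdown line; 0% = DMSO-treated cells and -100% = media-only wells without cells; nearly all actives have a fitted effect of over 55% in size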
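Fibrosarcoma NT cells, 750 per well in 5% FBS RPMI, were exposed to compound for 48 hours. Viability: CellTiter-Glo luminescence.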
Numbers without * were called inactive; i = inactive; u = inconclusive; x = no result shown; ! = not active in a repeat. Calls come from the whole dose curve; as a rule, active = well fitted curve in the direction sought with a large enough effect; inconclusive = small, poorly fitted or top-dose-only effect, or another doubt; inactive = no such curve, though single readings can be large; an effect the other way counts as inactive or inconclusive. Potency is the fitted concentration of half-maximal effect.

SMILES | KB-3-1 tox | ATXN viability | KB-V1 MDR tox | HT1080 IDH1KD tx | ATXN2 expr inh | HT1080NT lethal
Cc1ccc2nc(-c3ccc(NC(=O)CSc4ccccc4)cc3)[nH]c2c1 | i | i | i | 13µM* | -1% | u
Cc1ccc(CNC(=O)c2cnn(-c3cccc(C)c3)c2C2CCN(C(=O)OC(C)(C)C)CC2)cc1 | u | x | i | x | x | x
O=C(/C=C/c1ccccc1)Nc1ccc(Br)cn1 | 5.2µM* | u | i | 5.2µM* | -16% | 6.5µM*
O=C(O)CSc1ncnc2sc(-c3ccccc3)cc12 | i | i | i | 11% | 17% | 14%
NC(=O)CC(NC(=O)Cc1ccc(Br)cc1)c1ccc(NC2CCCC2)c([N+](=O)[O-])c1 (stereo not given) | u | u | i | -1% | 8.9µM* | -1%
CCOC(=O)CSc1nnc2n(-c3ccccc3)c(=O)c3c4c(sc3n12)COC(C(C)C)C4 (stereo not given) | i | i | i | x | 4% | x
Cc1ccc(Sc2cc(C(=O)NCCCN(C)C)c3ccccc3n2)cc1 | i | u | i | 18µM* | -20% | u
CC1CC(=O)NN=C1c1ccc(N(C)C)c([N+](=O)[O-])c1 (stereo not given) | i | i | u | 0% | 5% | -4%
COc1ccc(OC)c(S(=O)(=O)Nc2ccc3c(c2)C(=O)OC3)c1 | i | i | i | 21µM* | -6% | 18µM*
CC(=O)c1ccc(NC(=O)C2CCC(CNS(=O)(=O)c3cccc4nsnc34)CC2)cc1 (stereo not given) | i | i | i | x | -2% | x
CCOC(=O)c1ccccc1NS(=O)(=O)c1ccc(C)cc1 | 26µM* | i | u | u | -21% | -25%
COc1ccc(/C=N/Nc2cc(C)nc3ccc(OC)cc23)c(OC)c1 | u | x | u | 5.2µM* | u | 23µM*
CCOC(=O)C(=Cc1ccc(-c2ccsc2C(=O)OC)o1)C(=O)OCC | u | i | u | u | u | 4%
Cc1ccc(N(C(=O)Cc2c[nH]c3ccccc23)C(C(=O)NC2CCCCC2)c2ccco2)cc1 (stereo not given) | u | u | 16µM* | u | u | u
CCOC(=O)c1cc(S(=O)(=O)Nc2ccc(C)cc2Cl)[nH]n1 | i | i | i | x | 3% | x
CN(C)CCCn1c(=S)[nH]c2ccccc2c1=O | i | i | i | 6% | -11% | -1%
c1cc(-c2cc3nc(NC4CCCCC4)ccn3n2)ccc1OCCN1CCOCC1 | u | 25µM* | u | 21µM* | u | 21µM*
O=C(O)C1C(c2ccccc2)C(C(=O)OCc2ccco2)C1c1ccccc1 (stereo not given) | i | i | i | 3% | -2% | 9%
CCc1c(C)sc(NC(=O)c2cc3nc(-c4ccc(OC)cc4)cc(C(F)(F)F)n3n2)c1C(=O)OC | i | i | i | x | 7% | x
COc1ccc(NC(=O)Cn2nnc(-c3ccccc3NC(=O)c3ccco3)n2)cc1 | 4.1µM* | u | u | u | u | u
CC(C)(C)c1ccc(-n2ncc3c2CCCC3NC(=O)CN2CCCC2=O)cc1 (stereo not given) | u | i | 8.2µM* | 1% | -12% | u
Oc1ccc2ccccc2c1CNc1ccc2ccccc2c1 | u | i | u | 21µM* | -26% | u
O=c1[nH]c(C2CCN(S(=O)(=O)c3cccc(C(F)(F)F)c3)CC2)nc2c1nnn2Cc1cccc(F)c1 | u | i | u | 21µM* | u | 21µM*
O=[N+]([O-])c1cc(C(F)(F)F)ccc1NCCNC(=S)Nc1ccc(Cl)cc1 | i | u | u | u | u | 18µM*
O=C(CSc1ccc(Cl)cc1)Nc1cccc(-c2nc3ncccc3o2)c1 | u | i | 15µM* | -4% | -19% | 16%
SMILES | KB-3-1 tox | ATXN viability | KB-V1 MDR tox | HT1080 IDH1KD tx | ATXN2 expr inh | HT1080NT lethal
COc1ccccc1Nc1ncccc1C(=O)NCc1ccccc1 | u | i | i | 6% | -4% | 8%
OC(c1cccc(Cl)c1)c1nccc2ccccc12 (stereo not given) | i | i | i | -5% | -7% | -2%
CC(C)(C)NC(=O)Cn1c(=O)c(=O)n(Cc2ccccc2)c2ccc(Cl)cc21 | i | u | 21µM* | 14% | 0% | 6%
C=CCSC1=C(C#N)C(c2ccccc2Cl)C(C(=O)c2cccs2)C(O)(C(F)(F)F)N1 (stereo not given) | u | i | 16µM* | -16% | -19% | -11%
COc1ccc(F)cc1-c1cc(NC(C)=O)c2ncc(-c3cc(OC)c(OC)c(OC)c3)n2c1 | 7.3µM* | u | i | -2% | -5% | u
CCC1Nc2ncnc(N3CCc4ccccc4C3)c2N(Cc2ccc(Cl)cc2)C1=O (stereo not given) | u | u | i | -13% | u | -21%
CCC(C)Sc1cccc(-c2nc3ccc(C)cn3c2NCc2ccccc2)c1 (stereo not given) | u | u | 18µM*! | u | u | u
CCOc1ccc2nc3cc(N)ccc3c(N)c2c1 | x | u | x | x | 13µM* | x
COc1cc(/C=N/NC(=O)CCn2cnc(-c3ccccc3)c2-c2ccccc2)ccc1O | i | i | i | u | -25% | 16µM*
CCS(=O)(=O)N1CC(=O)N(c2ccc(Cl)cc2)C(C)(C(=O)NC2CCCCC2)C1 (stereo not given) | i | x | i | x | x | x
CCOc1ccc(C(=S)NC2CCCCC2)cc1OC | i | i | 16µM* | 0% | 13% | 4%
COCCOC(=O)c1c(C)oc2ccc(NS(=O)(=O)c3ccc(C)cc3)cc12 | i | i | 8.2µM* | -7% | x | 19%
Cc1ccc(NC(=O)c2ccc3c(=O)n4nc(Nc5ccccc5C)sc4nc3c2)cc1C | i | i | i | x | -31% | x
C[C@H](NC(=O)OC(C)(C)C)C(=O)c1ccco1 | i | x | i | x | x | x
O=C(Nc1ccc(C(F)(F)F)cc1)c1cc(S(=O)(=O)NC2CCCCC2)ccc1F | i | u | u | x | u | x
CCCCCSc1nc2sc3c(c2c(=O)n1-c1ccccc1)CCN(C(C)=O)C3 | u | i | u | x | 1% | x
CCCCC(O)(CCCC)C(=O)NN(C(=O)OCC)c1ccccc1 | i | i | 13µM* | 17% | 4% | 12%
